Data: PubChem BioAssay (NCI)
Compounds without any hit were thinned out: in the full panel of roughly 83,000, 20% have a hit.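 Method: cells in 96-well plates; compound added at one concentration; 48 h incubation; percent growth measured; values under 10 scored active.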 The source made the active and inactive calls.

tested on: NCI-H226 lung; assay: NCI-60 one-dose screen, 48 h (100 = growth as untreated, 0 = no growth, -100 = all killed); settings: 10 µM unless noted
Method: Growth inhibition of the NCI-H226 human Non-Small Cell Lung tumor cell line is measured as a screen for anti-cancer activity. Cells are grown in 96 well plates and exposed to the test compound for 48 hours. Compounds are tested at a single concentration, which is 10^-5 M for most compounds. The reported endpoint is percent growth (GI% or GIPRCNT), where numbers from 0 - 100% represent growth inhibition, and numbers from -100% - 0 represent cell death. For example, a value of 40 represents 60% growth inhibition. A value of 0 means no net growth occurred over the course of the experiment. A value of -40 indicates 40% of cells at the beginning of the experiment died by the end of the experiment. A value of -100 means all cells are dead at the end of the experiment.
NCI-60 Human Tumor Cell Lines Screen was performed using the standard one-dose NCI protocol, which is described in more detail at https://dtp.cancer.gov/discovery_development/nci-60/default.htm.
Compounds with GIPRCNT values below 10 were considered active. Activity score was based on GIPRCNT using the following formula: […]
Score is 0 for GIPRCNT values of 100 or above, 50 for GIPRCNT values of 0, and 100 for GIPRCNT values of -100.

**Q.** Which growth does the source give for `O=c1c2cc(F)ccc2sc2c(NCCN3CCCCC3)nc3ccccc3c12` here?
**A.** 77% (inactive)

**Q.** How did the growth turn out when `COc1ccc(CN2C(=O)C(Cl)=C(Nc3cccc(C(F)(F)F)c3)C2=O)cc1` was run?
**A.** 49.5% (inactive)

**Q.** How did the growth turn out when `COc1ccc(/C=C/c2c(C(=O)/C=C/c3cccs3)c(C)nc3ccccc23)cc1` was run?
**A.** 76% (inactive)

**Q.** `Clc1cccc(Cl)c1C(Nc1nc2ccccc2s1)Nc1nc2ccccc2s1` was tested. Which growth did it give?
**A.** 89.9% (inactive)

**Q.** With `O=C(Nc1ccccc1Cl)Oc1ccc(-c2ccccc2)cc1` as the molecule, how does the growth read?
**A.** 103% (inactive)

**Q.** With `O=C1CC(N2C(=O)/C(=C/C(Cl)=C\c3ccc([N+](=O)[O-])cc3)SC2=S)C(=O)N1c1ccc(O)cc1` (stereo not given) as the molecule, how does the growth read?
**A.** -64% (active)

**Q.** `CC(C)CCC[C@@H](C)[C@H]1CC[C@H]2[C@@H](Nc3ccc(O)cc3)CCC[C@]12C` was tested. Which growth did it give?
**A.** 105% (inactive)

**Q.** Which growth does the source give for `COc1ccc(C2C(c3nn[nH]n3)=C(N)Oc3c2ccc2ccccc32)cc1` (stereo not given) here?
**A.** 82.4% (inactive)

**Q.** `COC(=O)[C@]12CC[C@@H](C)[C@H](C)[C@@H]1C1=CC[C@@H]3[C@@]4(C)C(C=O)=C[C@@](C)(COC(C)=O)[C@@H]4C(=O)C[C@@]3(C)[C@]1(C)CC2` was tested. Which growth did it give?
**A.** 38.7% (inactive)

**Q.** `C=C(C)[C@@H]1CC[C@]2(C(=O)NC3CCCCC3)CC[C@]3(C)[C@H](CC[C@@H]4[C@@]5(C)CCCNC(C)(C)[C@@H]5CC[C@]43C)[C@@H]12` was tested. Which growth did it give?
**A.** 63% (inactive)

**Q.** For `O=C(NCCCNc1cc(-c2cn(-c3ccccc3)nc2-c2cccc(O)c2)ccn1)c1ccccc1`, which growth is on record?
**A.** 54.9% (inactive)

**Q.** How did the growth turn out when `NCCCNc1nc2ccccc2c2c(=O)c3cccc(Cl)c3sc12` was run?
**A.** 59.6% (inactive)

**Q.** Which growth does the source give for `N#Cc1c2c(nn(-c3ccccc3)c1=O)C(O)=C([N+](=O)[O-])C(c1ccccc1)C2` (stereo not given) here?
**A.** 102% (inactive)

**Q.** With `COc1cccc2c1C(=O)c1c(O)c3c(c(O)c1C2=O)CC(O)(/C(C)=N/NC(=O)CCCCC(=O)N/N=C(\C)C1(O)Cc2c(O)c4c(c(O)c2C(OC2CC(N)C(O)C(C)O2)C1)C(=O)c1c(OC)cccc1C4=O)CC3OC1CC(N)C(O)C(C)O1` (stereo not given) as the molecule, how does the growth read?
**A.** -56.1% [5 µM] (active)

**Q.** For `Cc1cc(N2CCCC2)nc(NCc2cc(Nc3ccnc4cc(Cl)ccc34)ccc2F)n1`, which growth is on record?
**A.** 24.8% (inactive)

**Q.** How did the growth turn out when `COC(=O)[C@]12CC[C@@H](C)[C@H](C)[C@@H]1C1=CC[C@@H]3[C@@]4(C)C(C=O)=C[C@@](C)(CO)[C@@H]4[C@H](O)C[C@@]3(C)[C@]1(C)CC2` was run?
**A.** 3.36% (active)

**Q.** `Cn1c(=O)c2[nH]c(NN)nc2n(C)c1=O` was tested. Which growth did it give?
**A.** 106% (inactive)

**Q.** Which growth does the source give for `Cc1cc(=O)[nH]c(N=Nc2c(O)[nH]c3ccccc23)n1` here?
**A.** 97.9% (inactive)

**Q.** `CCOC(=O)c1csc(NC(=O)COc2cccc(/C=C3\Oc4cc(OC)ccc4C3=O)c2)n1` was tested. Which growth did it give?
**A.** 89.5% (inactive)

**Q.** `Cc1ccc(C(=O)C2=C(O)C(=O)N(Cc3cccnc3)C2c2ccccc2F)o1` (stereo not given) was tested. Which growth did it give?
**A.** 96.5% (inactive)

**Q.** With `C[C@H]1[C@H]2[C@H]3CC[C@@H]4[C@@]5(C)C/C(=C/c6cccnc6)C(=O)C(C)(C)[C@@H]5CC[C@@]4(C)[C@]3(C)CC[C@]23CO[C@]1(C)[C@@H](C(=O)/C=C\c1cccnc1)C3` as the molecule, how does the growth read?
**A.** -13.5% (active)

**Q.** With `COCN1CCC2N(COC)CCC3N(COC)CCC1N23` (stereo not given) as the molecule, how does the growth read?
**A.** 111% (inactive)

**Q.** How did the growth turn out when `Cn1cc2c(c1)-c1nc(Nc3ccccc3)ncc1CC2` was run?
**A.** 51.7% (inactive)

**Q.** How did the growth turn out when `Cc1ccc2nc(C)c(-c3nnc(SCc4ccc(C#N)cc4)o3)n2c1` was run?
**A.** 93.5% (inactive)

**Q.** For `O=C(CCCCCCSc1nc(-c2ccccc2)cc(-c2ccc(Cl)cc2)n1)NO`, which growth is on record?
**A.** 2.23% (active)

**Q.** Which growth does the source give for `CC(=O)n1c(-c2ccc(Cl)cc2)nc2c(c1=O)C(c1ccc(Cl)cc1)c1sc3c(Cl)cccc3c1O2` (stereo not given) here?
**A.** 9.2% (active)

**Q.** `CN1C(=O)N(C)C2C1NN=c1s/c(=C\c3ccccc3)c(=O)n12` (stereo not given) was tested. Which growth did it give?
**A.** 80.2% (inactive)

**Q.** Which growth does the source give for `Cc1cc(NCc2cc(Nc3ccnc4cc(Cl)ccc34)ccc2F)nc(N2CCN(c3ccccc3)CC2)n1` here?
**A.** 55.4% (inactive)

**Q.** How did the growth turn out when `COc1cc(/C=N/NC(=O)Cn2c(C(C)C)nc3ccccc32)ccc1O` was run?
**A.** 93.7% (inactive)

**Q.** Which growth does the source give for `C=C1C(=O)O[C@H]2[C@H]1CC/C(COC(=O)C(=O)c1cn(C)c3ccc(OC)cc13)=C\CC[C@@]1(C)O[C@@H]21` here?
**A.** -67.5% (active)

**Q.** `COc1ccc(-c2cc(-c3cc(OC)c(OC)c(OC)c3)c(C#N)c(N3CCOCC3)n2)cc1O` was tested. Which growth did it give?
**A.** 108% (inactive)

**Q.** `CC/C=C\CCC/C=C1/C(=O)C=C[C@@H]1C/C=C\CCCC(=O)O` was tested. Which growth did it give?
**A.** 90.3% (inactive)

**Q.** How did the growth turn out when `COc1cccc(-c2nn(-c3ccccc3)cc2-c2ccnc(NCCNC(=O)Nc3cccc(C(F)(F)F)c3)c2)c1` was run?
**A.** 61% (inactive)

**Q.** For `Cn1c(I)c(C#C[Si](C)(C)C)c(=O)n(C(=O)c2ccccc2)c1=O`, which growth is on record?
**A.** 79.6% (inactive)

**Q.** How did the growth turn out when `CC1(C)CC(=O)C2=C(C1)N(c1ccc(OC(F)(F)F)cc1)C(N)=C(C#N)C2c1ccc(Cl)cc1` (stereo not given) was run?
**A.** 90.7% (inactive)

**Q.** Which growth does the source give for `COc1cc2c(cc1-c1c(C)noc1C)ncc1nc(C3CCC(F)(F)CC3)n(C3CCC(OC(F)F)CC3)c12` (stereo not given) here?
**A.** 66.7% (inactive)

**Q.** How did the growth turn out when `CNC(=O)c1cc(Oc2ccc3nc(Nc4ccc(Cl)c(C(F)(F)F)c4)ccc3c2)ccn1` was run?
**A.** 56.9% (inactive)

**Q.** With `Cn1c(-c2c(N)n(Cc3cccnc3)c3nc(C#N)c(C#N)nc23)nc2ccccc21` as the molecule, how does the growth read?
**A.** 98.4% (inactive)

**Q.** With `O=C(N=c1oc2ccccc2cc1-c1cc2ccccc2[nH]1)c1ccc(Cl)cc1` as the molecule, how does the growth read?
**A.** 84.6% (inactive)

**Q.** With `N#CC1=C(c2ccc(Br)cc2)NC(SCC(=O)c2ccc(Br)cc2)NC1=O` (stereo not given) as the molecule, how does the growth read?
**A.** 97% (inactive)
